Experimental data: PubChem BioAssay (NCI)
The panel holds about 83,000 compounds, 20% with a hit somewhere; the sample as a whole holds those more often.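 Treatment: one concentration, 48 hours, 96-well format. Scoring: percent growth, with anything below 10 considered active.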 Active and inactive are the calls of the source.

What was measured:
Assay in all cases: NCI-60 one-dose screen, 48 h (100 = growth as untreated, 0 = no growth, -100 = all killed)
Conditions in all cases: 10 µM unless noted
[1] = system: NCI-H23 lung
[2] = system: NCI-H226 lung
[3] = system: NCI-H322M lung
[4] = system: HOP-62 NSCLC
[5] = system: NCI-H460 lung
[6] = system: HOP-92 NSCLC
[7] = system: NCI-H522 lung
[8] = system: A549/ATCC NSCLC
[9] = system: 786-0 renal
[10] = system: COLO 205 colon
[11] = system: DU-145 prostate
[12] = system: K-562 leukemia
[13] = system: MALME-3M melanoma
[14] = system: MDA-MB-231 breast
[15] = system: RXF 393 renal
[16] = system: SF-268 CNS
[17] = system: SF-295 CNS
[18] = system: SF-539 CNS
[19] = system: UACC-257 melanoma
[20] = system: M14 melanoma

Measured: growth

CCN(CC)c1ccc2nc3ccc(N=Nc4ccc(N(C)C)cc4)cc3[n+](-c3ccccc3)c2c1
inactive: [3] 25.2%
active: [1] -64.9% | [2] -36.9% | [4] -87.9% | [5] -66.4% | [6] -14.6% | [7] -44.9% | [8] 3.32% | [9] -56.8% | [10] -89.9% | [11] -98% | [12] -4.96% | [13] -54.1% | [14] -46.4% | [15] -87.8% | [16] 9.77% | [17] -82.2% | [18] -69.2% | [19] -52.5% | [20] -75%

CC1(C)CCC(C)(C)NC(=S)N1
inactive: [1] 100% | [3] 109% | [4] 94.9% | [5] 115% | [6] 107% | [7] 94.8% | [8] 108% | [9] 105% | [10] 103% | [11] 107% | [12] 103% | [13] 97.3% | [14] 111% | [15] 112% | [16] 105% | [17] 102% | [18] 105% | [19] 113% | [20] 98.9%
active: [2] -99.8%

COc1cc(CC#N)c([N+](=O)[O-])cc1OC
inactive: [1] 96% | [2] 105% | [3] 105% | [4] 113% | [5] 106% | [6] 99.8% | [7] 102% | [8] 102% | [9] 102% | [10] 110% | [11] 109% | [12] 94.8% | [13] 111% | [14] 99.9% | [15] 112% | [16] 103% | [17] 110% | [18] 102% | [19] 103% | [20] 109%

CN(C)Cc1ccccn1
inactive: [1] 101% | [2] 108% | [3] 96.3% | [4] 104% | [5] 109% | [6] 114% | [7] 91.9% | [8] 93.1% | [9] 97% | [10] 117% | [11] 120% | [12] 107% | [13] 98.7% | [14] 98.8% | [15] 99.5% | [16] 111% | [17] 101% | [18] 92.1% | [19] 99% | [20] 97.9%

O=C1C=Cc2ccccc2/C1=C/c1[nH]c(=O)[nH]c1O
inactive: [1] 51.7% | [2] 45.2% | [3] 57.8% | [4] 41.3% | [5] 84.8% | [6] 45.9% | [8] 82% | [9] 27.6% | [10] 34.3% | [11] 54.5% | [12] 26% | [13] 23.5% | [14] 62.6% | [15] 34.2% | [16] 55.2% | [17] 28.9% | [18] 17.6% | [20] 22.3%
active: [7] -17.7% | [19] 2.03%

S=C(NCc1ccccc1)N1CCC(CCCC2CCN(C(=S)NCc3ccccc3)CC2)CC1
inactive: [1] 90% | [2] 91.4% | [3] 118% | [4] 97.2% | [5] 106% | [6] 77.5% | [7] 80.2% | [8] 95.5% | [9] 101% | [10] 110% | [11] 105% | [12] 69.9% | [13] 104% | [14] 99.2% | [15] 107% | [16] 93% | [17] 97.7% | [18] 99.1% | [19] 100% | [20] 100%

O=C(CCl)Oc1ccc([N+](=O)[O-])cc1
inactive: [1] 108% | [2] 102% | [3] 106% | [4] 98.9% | [5] 107% | [6] 78.5% | [7] 107% | [8] 108% | [9] 108% | [10] 116% | [11] 113% | [12] 103% | [13] 116% | [14] 119% | [15] 99.5% | [16] 109% | [17] 97.3% | [18] 109% | [19] 112% | [20] 103%

ClCc1cccc2c(CCl)cccc12
inactive: [1] 61.5% | [2] 74.9% | [4] 54.5% | [5] 16.7% | [6] 89.4% | [7] 79.4% | [8] 57.7% | [10] 77.9% | [11] 32.6% | [12] 79.2% | [13] 90.6% | [14] 92.3% | [15] 61% | [16] 64.3% | [17] 58.6% | [18] 61.6% | [19] 70% | [20] 25.8%
active: [3] -4.83% | [9] -74.3%
